# From ChEMBL document CHEMBL1156829
# Whole data set: some 5,400 compounds, median “IFI” near 2, cut for the highest 2% near 22. Many of the other results were omitted from the sample, so the highest values are more common in it than they were.
# Assay: NOVARTIS: Inhibition Frequency Index (IFI) - the number of HTS assays where a compound showed > 50% inhibition/induction, expressed as a percentage of the number of assays in which the compound was tested.
# Type: functional
row,SMILES,IFI [%]
1,Cc1nc(Oc2ccc3ccc(=O)oc3c2)c2c3c(sc2n1)CCCCC3,0
2,CCCCCCCc1cc(O)c2c3c(c(=O)oc2c1)CCC(C)C3 (stereo not drawn),0
3,CC(C)[C@@]1(NC(=O)[C@@H]2C[C@@H]3c4cccc5[nH]cc(c45)C[C@H]3N(C)C2)O[C@@]2(O)[C@@H]3CCCN3C(=O)[C@H](CC3CCCCC3)N2C1=O,9.52
4,C=CC1CN2CCC1CC2[C@H](c1ccnc2ccccc12)S(=O)(=O)O (stereo partly drawn),0
5,C=C[C@H]1CN2CC[C@H]1C[C@H]2[C@H](OC(=O)c1cccc([N+](=O)[O-])c1)c1ccnc2ccccc12,0.926
6,C=C[C@H]1CN2CC[C@H]1C[C@H]2[C@H](OC(=O)CCCC)c1ccnc2ccccc12,4.59
7,CC(=O)N(C1=C(N(C)C)C(=O)c2ccccc2C1=O)c1ccc(Cl)cc1,0
8,C=CC1CN2CCC1CC2C(OC(=O)C1CC1)c1ccnc2ccccc12 (stereo not drawn),0
9,CC(C)N1CC=C(c2c[nH]c3ccccc23)CC1,0
10,C[n+]1c2n(c3ccccc31)N=C(c1ccccc1)C[Se]2,3.7
11,CCOC(=O)c1ccc2nc(C)cc(Nc3ccc(N4CCCCC4)cc3)c2c1,1.12
12,Oc1ccccc1C=Nc1ccccc1[Te]c1ccccc1N=Cc1ccccc1O,8.21
13,O=C(CCl)Nc1ccc(Cl)cc1,3.54
14,Cc1ccc(O)c(C(=O)c2c[nH]c(-c3nc4ccccc4[nH]3)c2)c1,0
15,COc1cc(CN2CC3CC(C2)c2cccc(=O)n2C3)ccc1O (stereo not drawn),0
16,CCc1cc2c(cc1-c1csc(NC(=N)N)n1)C(C)(C)CCC2(C)C,5.16
17,OCCC1CN(Cc2cccc(Cl)c2)CCN1Cc1ccccc1 (stereo not drawn),7.69
18,CS/C(Cl)=C(/NC(C)=O)[P+](c1ccccc1)(c1ccccc1)c1ccccc1,5.34
19,O=C(Nc1ccc(Oc2ccc(OC(F)(F)F)cc2)cc1)C1CC1,1.57
20,C=C[C@H]1CN2CC[C@H]1C[C@H]2[C@H](OC(C)=O)c1ccnc2ccccc12,1.89
21,CC(Cc1ccccc1)NCc1ccccc1O (stereo not drawn),3.12
22,CC(=O)O[C@]1(C(C)=O)CCC2C3C=CC4=CC(=O)CC[C@]4(C)C3CC[C@@]21C (stereo partly drawn),2.33
23,CO/C(=C\C(N)=O)C(C)C(/C=C/c1csc(-c2csc(C(C)/C=C/C=C/C(C)C)n2)n1)OC (stereo not drawn),11.5
24,CCCN[P+](CC(C)C)(NCCC)NCCC,10.9
25,O=C(NNC(=O)c1csnn1)c1ccc(Cl)cc1,1
26,C/C=C1/C[C@H]2[C@@H](OC)Nc3cc(O)c(OC)cc3C(=O)N2C1,28.6
27,C[C@@H]1C[C@@H](C)C(=O)[C@@H](C(O)CC2CC(=O)NC(=O)C2)C1 (stereo partly drawn),23.4

row,SMILES,IFI [%]
1,CCOC(=O)CN(N=O)C1=C(N2CC2)C(=O)c2ccccc2C1=O,30.8
2,Cn1ncnc2c(=O)n(C)c(=O)nc1-2,26.7
3,CC1(C)CN=C(NCc2ccccc2Cl)S1,0
4,CCC(C)(O)C(=O)O[C@H]1C(=O)OC2CC3C(C)=C[C@H](O)[C@@H](O)[C@]3(C)C3C24CO[C@]3(O)[C@H](O)[C@H](C)C14 (stereo partly drawn),7.69
5,CC1=CC(=O)OC[C@]23CCC(C)=C[C@H]2O[C@@H]2C[C@@H](OC(=O)C=CC=CC(=O)OCC1)[C@@]3(C)[C@]21CO1,22.6
6,O=C1c2ccccc2-c2nc3nnnn3nc21,42.9
7,CC=C[C@H]1O[C@@](O)([C@H](C)C(O)C(C)[C@@H]2OC(=O)C(OC)=CC(C)=C[C@H](C)[C@H](O)[C@H](CC)[C@H](O)C(C)CC(C)=CC=C[C@H]2OC)C[C@@H](O[C@@H]2C[C@H](O)[C@@H](OC(N)=O)[C@H](C)O2)[C@@H]1C (stereo partly drawn),15
8,O=C1CN=C(c2ccccc2Cl)c2cc(Cl)ccc2N1Cc1cccc([N+](=O)[O-])c1,1.92
9,CC[C@H]1CN2CCc3cc(OC)c(OC)cc3[C@@H]2C[C@@H]1C[C@H]1NCCc2cc(OC)c(OC)cc21,23.8
10,COc1ccc(NC2=C(N3CCCCC3)C(=O)c3ccccc3C2=O)cc1,18.7
11,C=C[C@H]1CN2CC[C@H]1C[C@@H]2[C@@H](OC(=O)C(C)C)c1ccnc2ccccc12,1.67
12,CCN1C(=Cc2sc3ccccc3[n+]2CC)[Se]c2ccccc21,22.6
13,O=C(NNc1cccc(F)n1)C(F)(F)F,1.25
14,C=CC1CN2CCC1C(C(O)c1ccnc3ccc(OC)cc13)C2 (stereo not drawn),2.29
15,CCOC(=O)c1c(S(=O)(=O)Nc2ccc(C(C)(C)C)cc2)c(-c2ccccc2)n(-c2ccccc2)c1C,3.09
16,CN1C[C@@H](CSc2ccccn2)C=C2c3cccc4[nH]cc(c34)C[C@H]21,4.88
17,CCC1CN2CCc3cc(OC)c(OC)cc3C2CC1CC1NCCc2cc(OC)c(OC)cc21 (stereo not drawn),33.3
18,c1ccc(CCNC2CCN(Cc3ccccc3)CC2)cc1,0
19,CC(=O)N(C1=C(N(C)C)C(=O)c2ccccc2C1=O)c1ccc(F)c(F)c1,23.1
20,Cc1nc2c(=O)n(C)c(=O)nc-2n(C)n1,25
21,CC[C@H]1CN2CC[C@H]1C[C@H]2[C@H](O)c1ccnc2ccccc12,5.17
22,Cn1ccnc1C(=O)NNc1ncc(C(F)(F)F)cc1Cl,13.3
23,Cc1onc(O)c1CC(N)C(=O)O (stereo not drawn),0
24,COc1ccccc1-n1c(/C=C/c2cc(Br)ccc2O)nc2ccccc2c1=O,8.06
25,COc1ccc(C[C@H]2NC[C@H](O)[C@H]2OC(C)=O)cc1,33.6
26,C[C@@H]1C[C@H]2CC[C@H](O2)[C@H](C)C(=O)O[C@@H](C)C[C@@H]2CC[C@@H](O2)[C@@H](C)C(=O)O[C@H](C)C[C@H]2CC[C@@H](O2)[C@H](C)C(=O)O[C@@H](C)C[C@@H]2CC[C@@H](O2)[C@@H](C)C(=O)O1,12.5
